# Test results as given in PubChem BioAssay (NCI).
# About 79,000 compounds went through this panel and 15% of them were active in at least one assay; those are over-represented in the sample as a whole. Values without a mark were called inactive. Rule as the data show it: active = growth inhibition above about 70%; inactive = the rest.
# Test: NCI Yeast Anticancer Drug Screen. Data for the cln2 rad14 strain (AID 165);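 also: 0% = growth equal to vehicle treated cultures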
# Settings: S. cerevisiae cln2 rad14 strain, at 50.0 µM, stronger effect = higher value
# How it was run: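 Readout is yeast growth inhibition versus vehicle-treated controls, using a strain with cln2 and rad14 alterations exposed to compound.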
row,SMILES,growth inhibition [%]
1,NC(C(=O)O)c1ccc([N+](=O)[O-])cc1 (configuration not stated),7.25
2,CC(=O)OCC1OC(OC2=C(CC=C(C)C)C(=O)c3ccccc3C2=O)C(OC(C)=O)C(OC(C)=O)C1OC(C)=O (configuration not stated),-15
3,O=C1N(C[P+](c2ccccc2)(c2ccccc2)c2ccccc2)CCCN1C[P+](c1ccccc1)(c1ccccc1)c1ccccc1,14.9
4,Cc1ccc(Cl)cc1N1C(=O)CC(Sc2ccccc2N)C1=O (configuration not stated),8.65
5,CN1C(=O)CN2CCc3ccccc3C2c2cc(Cl)ccc21 (configuration not stated),22.1
6,O=C(O)c1ccnc(Br)c1,11.7
7,O=C(CCl)Nc1ccc2c(c1)C(=O)c1ccc(NC(=O)CCl)cc1C2=O,1.7
8,CC(CC(=O)c1ccccc1)c1ccccc1 (configuration not stated),-13.7
9,CCOC(=O)/C(C#N)=C/c1cccc(C)c1,13.3
10,Cc1ccc(Cl)cc1NC(=O)N(C)CCO,16.6
11,N/N=C(/Cc1ccccc1)NNC(N)=S,-4.2
12,COc1ccc(-c2cc(-c3cc(-c4ccc(OC)cc4)nc(N)n3)nc(N)n2)cc1,-2.65
13,CCCCC1C(=O)N(c2ccccc2)N(c2ccccc2)C1=O,-5.75
14,CCCCOC(=O)c1ccc(C(C)C)cc1,-19.4
15,Cc1ccc(C(=O)c2ccccc2)c(C)c1,-10.4
16,C[N+](C)=c1ccc2nc3c(cc(Nc4ccccc4)c4ccccc43)oc-2c1,29.6
17,COc1ccccc1C1OC2=Nc3cc(C)c(C)cc3NC2C1=O (configuration not stated),-9.25
